Our source for the growth values is PubChem BioAssay (NCI).

Some test systems named below: SK-MEL-2 melanoma; EKVX NSCLC; SN12C renal; UO-31 renal; TK-10 renal; ACHN renal; CAKI-1 renal; A498 renal; CCRF-CEM leukemia; MOLT-4 leukemia.
Holding throughout (test): NCI-60 one-dose screen, 48 h (100 = growth as untreated, 0 = no growth, -100 = all killed)
Holding throughout (conditions): 10 µM unless noted

About 83,000 compounds went through this panel and 20% of them were active in at least one assay; those are over-represented in the sample as a whole.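 Results are percent growth after 48 hours of single-concentration exposure. 100 means growth as in untreated cells, lower positive values show inhibition; negative values down to -100 show cell death.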 Unmarked numbers belong to inactive results. Active and inactive are the calls of the source. The calls were made as follows: active = growth percent below 10; inactive = the rest.

In the case of `CC1=C(C(=O)OCc2ccccc2)C(c2ccc(-n3cncn3)cc2)n2c(nc3ccccc32)N1` (stereo not given), the growth with SK-MEL-2 melanoma is 80.6%; in the assay on EKVX NSCLC it was 48.4%; with SN12C renal it was 72.9%; in the assay on UO-31 renal, 51.6%; with TK-10 renal, 89.7%; in the assay on ACHN renal it was 51.3%. For the same molecule, the growth in the assay with CAKI-1 renal was 42.8%; in the assay on A498 renal, 79.8%; in the assay on CCRF-CEM leukemia, 16.1%; in the assay with MOLT-4 leukemia, 36.6%.

With `C(=C\c1cc(/C=C/c2ccccc2)c2ccccc2n1)/c1ccccc1`, the growth with SK-MEL-2 melanoma is 122%; with EKVX NSCLC, 100%; with SN12C renal, 76.8%; in the assay on UO-31 renal, 88.5%; with TK-10 renal, 106%; in the assay on ACHN renal, 107%. Besides, the growth in the assay on CAKI-1 renal is 94.2%; in the assay with A498 renal it was 132%; with CCRF-CEM leukemia, 60.8%; in the assay on MOLT-4 leukemia, 32.1%.

Consider `COc1ccc(CCC2c3c(cc4c(c3OC)OCO4)CCN2C)cc1` (stereo not given), for which the growth in the assay on SK-MEL-2 melanoma is -62.7% (active); in the assay on EKVX NSCLC, -17.3% (active); in the assay on SN12C renal, -18.6% (active); with UO-31 renal, -21.9% (active); in the assay with TK-10 renal, -14.7% (active); in the assay on ACHN renal it was -16.5% (active). In addition, the growth in the assay on CAKI-1 renal was 0.732% (active); in the assay on A498 renal it was 13.2%; in the assay with CCRF-CEM leukemia, 4.55% (active); in the assay with MOLT-4 leukemia it was -4.81% (active).

Take `CCCn1cc(-c2nc(Nc3ccc(C(=O)NCCCCNc4cccc5c4C(=O)N(C4CCC(=O)NC4=O)C5=O)cc3)nc3[nH]ccc23)cn1` (stereo not given): the growth in the assay with SK-MEL-2 melanoma is 10.4%; in the assay on EKVX NSCLC, 54.4%; in the assay on SN12C renal it was 12.3%; in the assay on UO-31 renal it was 73.9%; with TK-10 renal, 59.1%; in the assay on ACHN renal, 75.7%. Besides, the growth in the assay on CAKI-1 renal is 27.3%; in the assay on A498 renal, -2.58% (active); in the assay with CCRF-CEM leukemia, -15.1% (active); with MOLT-4 leukemia it was -37.9% (active).

In the case of `CCCCOc1ccc(NC(=O)c2sc3nc(C)ccc3c2N)cc1`, the growth with SK-MEL-2 melanoma is 49.2%; in the assay on EKVX NSCLC it was 6.14% (active); in the assay on SN12C renal it was 21.1%; with UO-31 renal it was 1.84% (active); in the assay with TK-10 renal it was -20.1% (active); with ACHN renal, -19.3% (active). Also, the growth in the assay with CAKI-1 renal was 26.5%; in the assay with A498 renal, 37.1%; in the assay on CCRF-CEM leukemia, 42%; in the assay on MOLT-4 leukemia, 48%.

`CCN(CC)CCOc1ccc(Nc2ncc3cc(-c4ccc(O)c(C#N)c4)c(=O)n(C)c3n2)cc1`: the growth with SK-MEL-2 melanoma is 105%; in the assay on EKVX NSCLC it was 139%; in the assay on SN12C renal, 69.5%; with UO-31 renal, 67.6%; in the assay on TK-10 renal, 96.8%; with ACHN renal, 40.1%. Further, the growth was 45.9% in the assay on CAKI-1 renal, 113% in the assay with A498 renal, -25.5% (active) in the assay on CCRF-CEM leukemia and 3.63% (active) with MOLT-4 leukemia.

Regarding `CC1(c2cc3cc(Cl)ccc3oc2=O)NC(=O)c2c(/C=C/C(=O)OC3CC4CCC3(C)C4(C)C)cccc2N1` (stereo not given), the growth was 53.7% in the assay with SK-MEL-2 melanoma; 49.4% in the assay on EKVX NSCLC; 58.5% in the assay with SN12C renal; 42.8% in the assay with UO-31 renal; 79.3% with TK-10 renal; 61.7% in the assay on ACHN renal. In addition, the growth is 59.6% with CAKI-1 renal, 118% in the assay on A498 renal, 59.4% with CCRF-CEM leukemia and 21.2% in the assay on MOLT-4 leukemia.

Consider `N#Cc1c(-c2ccc(Cl)cc2)nc2n[nH]c(-c3ccc(Cl)cc3)c2c1-c1ccc(C(F)(F)F)cc1`, for which the growth is -66.9% (active) in the assay with SK-MEL-2 melanoma; -10.5% (active) with EKVX NSCLC; -5.91% (active) with SN12C renal; -1.42% (active) in the assay with UO-31 renal; 15.9% with TK-10 renal; 2.15% (active) with ACHN renal. In addition, the growth is -20.1% (active) with CAKI-1 renal, 50.5% in the assay with A498 renal, -7.76% (active) with CCRF-CEM leukemia and 12.8% in the assay with MOLT-4 leukemia.

For the molecule `O=C(NNc1ccccc1)n1c(=O)c2ccccc2c(=O)n1-c1ccccc1`, the growth in the assay with SK-MEL-2 melanoma was 117%; in the assay with EKVX NSCLC, 91.3%; in the assay with SN12C renal, 85.9%; with UO-31 renal it was 81.5%; in the assay on TK-10 renal it was 95%; with ACHN renal, 93.7%. The growth with CAKI-1 renal is 77.2%; in the assay with A498 renal it was 101%; in the assay with CCRF-CEM leukemia, 99.5%; in the assay on MOLT-4 leukemia it was 91.3%.

As to `CCOC(=O)c1ccc(Nc2nc(NN)nc(-c3ccc(F)cc3)c2C#N)cc1`, the growth is 115% in the assay with SK-MEL-2 melanoma; 120% in the assay with EKVX NSCLC; 103% in the assay with SN12C renal; 88.3% in the assay with UO-31 renal; 104% in the assay on TK-10 renal; 103% in the assay with ACHN renal. Further, the growth with CAKI-1 renal was 108%; in the assay with A498 renal, 101%; in the assay with CCRF-CEM leukemia it was 91.9%; with MOLT-4 leukemia, 89.8%.

In the case of `Cc1cc2c(cc1Cl)C(=O)/C(=C/c1ccccc1)O2`, the growth in the assay with SK-MEL-2 melanoma is 41%; in the assay with EKVX NSCLC it was -7.97% (active); in the assay on SN12C renal, -68.8% (active); in the assay on UO-31 renal, -80.4% (active); in the assay with TK-10 renal, 56%; with ACHN renal it was -83.1% (active). For the same molecule, the growth with CAKI-1 renal was -81.1% (active); in the assay with A498 renal, 115%; in the assay on CCRF-CEM leukemia, 4.91% (active); in the assay on MOLT-4 leukemia, 0.549% (active).

As to `CC(C)c1ccc2c(N)c(C(=O)Nc3cccc(C(F)(F)F)c3)sc2n1`, the growth was 89.5% in the assay on SK-MEL-2 melanoma; 47.4% in the assay on EKVX NSCLC; 76.2% with SN12C renal; 77.9% in the assay on UO-31 renal; 97.3% in the assay on TK-10 renal; 76% in the assay on ACHN renal. In addition, the growth is 74% with CAKI-1 renal, 143% with A498 renal, 38.9% with CCRF-CEM leukemia and 56.4% in the assay on MOLT-4 leukemia.
